This note sets out measurements from PubChem BioAssay.

Assay [1] in a line: Her2 expression decrease, cell viability multiplex – SKBR3 breast tumor cells, AlphaScreen, ATP viability, primary screen (AID 461;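 active = Her2 level under about 52% in both replicate screens, with viability over 70% of control, limit read from the data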;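 as to Her2 level: lower value means less Her2 protein in the cells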;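 as to viability: percent of carrier control wells set as 100% viability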). To be noted: SKBR3 Her2 protein level, 18-24 h, measured here: SKBR3 viability, ATP luminescence, at 10 µM. (In general: In Alpha technology, singlet oxygen from a donor bead excites a nearby acceptor bead.)
The target of assay [2] is Receptor tyrosine-protein kinase erbB-2 (Homo sapiens) (UniProt P04626). The description is as above. To be noted: 18-24 h, at 10 µM, stronger effect = lower value.
Sequence of Receptor tyrosine-protein kinase erbB-2 (Homo sapiens) (P04626 whole entry, looked up): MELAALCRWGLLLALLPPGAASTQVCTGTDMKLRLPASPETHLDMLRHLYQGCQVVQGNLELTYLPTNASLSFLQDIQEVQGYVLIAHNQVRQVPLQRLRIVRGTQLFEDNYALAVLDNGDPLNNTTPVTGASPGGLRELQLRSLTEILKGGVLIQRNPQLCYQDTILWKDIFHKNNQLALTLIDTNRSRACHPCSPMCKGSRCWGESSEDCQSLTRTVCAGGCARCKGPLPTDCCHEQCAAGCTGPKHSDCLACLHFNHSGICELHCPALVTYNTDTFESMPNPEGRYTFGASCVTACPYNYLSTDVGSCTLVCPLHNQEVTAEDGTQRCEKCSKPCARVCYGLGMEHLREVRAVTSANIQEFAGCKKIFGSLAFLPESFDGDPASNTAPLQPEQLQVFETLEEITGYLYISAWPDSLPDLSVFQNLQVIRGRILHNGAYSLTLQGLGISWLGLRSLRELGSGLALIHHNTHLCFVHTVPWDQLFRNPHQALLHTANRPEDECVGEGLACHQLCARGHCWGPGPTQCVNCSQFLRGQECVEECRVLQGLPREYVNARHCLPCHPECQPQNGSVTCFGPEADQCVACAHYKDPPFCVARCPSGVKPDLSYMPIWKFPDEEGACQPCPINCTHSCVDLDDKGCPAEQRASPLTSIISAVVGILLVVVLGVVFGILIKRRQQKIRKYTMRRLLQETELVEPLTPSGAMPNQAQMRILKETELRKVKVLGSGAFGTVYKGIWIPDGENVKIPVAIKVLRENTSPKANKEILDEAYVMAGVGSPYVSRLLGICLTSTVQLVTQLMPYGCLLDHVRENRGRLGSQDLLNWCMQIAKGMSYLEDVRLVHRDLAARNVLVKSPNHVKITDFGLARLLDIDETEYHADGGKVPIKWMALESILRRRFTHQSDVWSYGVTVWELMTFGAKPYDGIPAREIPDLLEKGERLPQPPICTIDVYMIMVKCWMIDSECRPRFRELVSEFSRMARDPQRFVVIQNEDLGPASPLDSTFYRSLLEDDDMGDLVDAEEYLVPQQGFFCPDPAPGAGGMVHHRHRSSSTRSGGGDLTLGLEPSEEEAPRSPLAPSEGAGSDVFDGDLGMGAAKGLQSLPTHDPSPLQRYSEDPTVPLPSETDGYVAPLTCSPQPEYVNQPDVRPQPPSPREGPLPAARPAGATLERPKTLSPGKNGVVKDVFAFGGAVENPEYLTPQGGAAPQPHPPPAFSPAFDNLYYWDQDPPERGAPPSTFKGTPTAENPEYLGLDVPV
A short description of assay [3]: reduced viability of SK-BR-3 breast cancer cells – cell-based, 24 h, human, pilot screen (AID 572;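 active = viability at or below 10% of carrier control in both of two separate runs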;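 also: compound exposure lasted between 18 and 24 h rather than exactly 24 h; 100% = carrier-treated control wells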). The note with it: SK-BR-3 viability, CellTiter-Glo luminescence, at 10 µM, stronger effect = lower value. On the technique in general: Cellular ATP, detected with luciferase, serves as a proxy for viable cell number.
Assay [4] in a line: HUVEC growth inhibition – cell-based, human, primary screen (AID 575;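 active = viability at or below 30% in both replicate assays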;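 also: 100% = median of untreated cell wells with 0.1% DMSO on each plate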). To be noted: HUVEC proliferation, CellTiter-Glo luminescence, 72 h; at 10 µM; stronger effect = lower value.
Assay [5] is described as follows: H69AR cell proliferation blockers – human, duplicate replicates, primary screen (AID 580).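 Also: 100% = mean luminescence of untreated wells and 0% = no signal.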 To be noted: H69AR lung tumor cells viability, ATP luminescence, 72 h; at 10 µM; stronger effect = lower value.
Assay [6] can be described thus: MRP1 drug-resistance reversers in H69AR cells – cell-based, doxorubicin co-treatment, pilot screen (AID 601;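 active = viability loss from added drug above about 55%, and viability with drug at most 40%, in both replicates, limit read from the data, passing the limit was not always enough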). To be noted: CellTiter-Glo, 72 h, at 10 µM; for differential viability (reversal): stronger effect = higher value.
A short description of assay [7]: yeast transport mutant growth inhibition pilot in 384-well plates, post-Golgi transport modulator project (AID 636; in the data active = inhibition above about 31%). The note with it: absorbance 615 nm, about 18 h, stronger effect = higher value.
Assay [8] is described as follows: growth suppression of yeast trafficking mutant, preliminary HTS, modulators of trafficking downstream of Golgi apparatus project, 1536-format plate, OD 615 nm (AID 637; in the data active = inhibition above about 30%). To be noted: yeast transport mutant growth, absorbance 615 nm, 18 h; stronger effect = higher value.
A short description of assay [9]: S. cerevisiae growth inhibition in permissive medium (OD615), pilot counter-assay for S. cerevisiae lifespan shortening project, permissive growth control (AID 705;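 active = growth inhibition above 25% in both replicates, a cutoff set 3 SD above the mean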). The note with it: OD615, 24 h, at 10 µM, stronger effect = higher value.
Assay [10] is described as follows: S. cerevisiae growth inhibition in restrictive medium, OD615, pilot screen, restrictive growth control, yeast lifespan reduction project (AID 706;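 active = growth inhibition above a set limit, 3 SD over mean compound inhibition, in both replicates, cut at about 43% in these data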;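 also: modified DeaD lifespan yeast strain shifted to restrictive glucose medium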). The note with it: OD615, 48 h, at 10 µM, stronger effect = higher value.
The nature of assay [11]: doxorubicin toxicity protection in MRP-1 cells – H69AR cells, CellTiter-Glo, duplicate, MRP-1 activator project, pilot screen (AID 807;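 active = viability increase at or above a cutoff of the median across tested compounds plus 3 SD, cut at about 8.5% in these data, passing the limit was not always enough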;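 also: compound pretreatment 18-22 h then 72 h combined with doxorubicin; 0% = doxorubicin alone and 100% = vehicle without doxorubicin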). The note with it: H69AR viability with doxorubicin, CellTiter-Glo luminescence; at 10 µM; stronger effect = higher value.
Assay [12] in a line: viability of HCT116 without oncogenic beta-catenin – human colon tumor cells, pilot screen (AID 823;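 active = cell viability at or below a set limit in both duplicate runs, the limit being the all-compound median minus 4 SD, cut at about 23% in these data, passing the limit was not always enough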;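 also: 0% = wells killed by 20 µM Hyamine and 100% = untreated DMSO cell wells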). To be noted: HCT116 beta-catenin knockout viability, CellTiter-Glo, 60 h; at 10 µM; stronger effect = lower value.
Assay [13] is described as follows: viability of PTEN-null HCT116 cells – cell-based, HCT116 clonal line, CellTiter-Glo, pilot screen (AID 824;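 active = viability at or below 27.92% in each of two runs, the all-compound median minus 4 SD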;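 also: 0% = 20 µM Hyamine control and 100% = vehicle cell control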). To be noted: HCT116 PTEN-deleted viability, 60 h, at 10 µM, stronger effect = lower value.
Assay [14] can be described thus: RAM pathway blockade in budding yeast – dse1pr::URA3 reporter, 5-FOA selection, pilot screen (AID 869;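 active = inhibition over a set limit, the all-compound mean plus 3 SD, in both replicate runs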;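 also: 0% = DMSO wells with no growth and 100% = 10 µM 1-NA-PP1 with full growth; RAM network block rescues cells from 5-FOA so hits raise OD615 growth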). To be noted: S. cerevisiae dse1pr::URA3 5-FOA growth, OD615, 2 d; at 10 µM; stronger effect = higher value; strain carries analog-sensitive mutant Cbk1 kinase.
Assay [15] in a line: RAM signaling pathway blockade in yeast – S. cerevisiae, Pdr1DBD-CYC8 efflux-inhibited sensitized strain, primary screen (AID 1298;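 active = RAM network inhibition above 8.4% in each of two replicates, 3 SD over the compound average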;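 also: 0% = DMSO untreated cells without growth and 100% = 10 µM 1-NA-PP1 full growth; higher means more yeast growth rescued from 5-FOA killing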). The note with it: S. cerevisiae cbk1-as DSE1-URA3 strain, 5-FOA growth OD615, 2 d; at 50 µM; stronger effect = higher value.
Where [16] appears, read: H69AR cells + 2 uM doxorubicin, measured here: viability with 2 uM doxorubicin, stronger effect = lower value.
[17] abbreviates: H69AR cells, compound alone cytotoxicity.

The structures appear in SMILES notation. Records with an inconclusive call do not appear. Calls of active or inactive are those of the source.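 The calls were made as follows, unless noted: active = viability at or under a set limit in both replicates, limit being median viability minus 3 SD (cut at about 48% in these data, passing the limit was not always enough); inconclusive = at or under the limit in just one replicate; inactive = at or above the limit in both replicates.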

In general, viability refers to a read-out of living cells in per cent, often relative to untreated cells. In general, inhibition refers to the change of the read-out against control, counted positive when it falls. For the molecule `O=C(Cc1cccs1)Nc1ccccc1NC(=O)Cc1cccs1`, the viability in assay [1] was 81%; in assay [3], 81% (inactive); in assay [4] it was 107% (inactive); in assay [5], 94.7% (inactive); in assay [6] (setting [16]) it was 91%; in [6] (setting [17]), 94.7%. Further, the values for the viability in assay [12] and in assay [13] were 92% (inactive) and 91.9% (inactive), respectively. Further, in [2], the Her2 level was 87.5% (inactive). Moreover, the differential viability (reversal) in assay [6] (H69AR cells + 2 uM doxorubicin) is 3.74% (inactive). Also, the inhibition was -1.15% (inactive) in assay [7], -7.83% (inactive) in assay [8] and 0.905% (inactive) in assay [14]. Further, the growth inhibition in assay [9] is -1.23% (inactive); in [10], -8.9% (inactive). Also, in assay [11], the viability increase was -4% (inactive). The RAM network inhibition in [15] was -0.25% (inactive).

Turning to `CCCCc1cc2c(c(NC(C)=O)n1)c(=O)oc1ccccc12`, the viability in [1] was 112%; in [3] it was 112% (inactive); in [4] it was 80.6% (inactive); in assay [5], 77.9% (inactive); in [6] (setting [16]) it was 86.2%; in assay [6] (setting [17]) it was 77.9%. For the same molecule, the viability is 94.8% (inactive) in [12] and 87.8% (inactive) in [13]. The Her2 level in assay [2] was 99% (inactive). Also, in [6] (H69AR cells + 2 uM doxorubicin), the differential viability (reversal) was -8.33% (inactive). Also, the inhibition was -3.47% (inactive) in assay [7], -4% (inactive) in assay [8] and 1.68% (inactive) in assay [14]. The growth inhibition in assay [9] is -9.7% (inactive); in [10], -4.55% (inactive). In addition, the viability increase in assay [11] is -4.33% (inactive). Besides, the RAM network inhibition in assay [15] is 3.84% (inactive).

`Cc1cccc(-n2ncc3c(NCc4cccnc4)ncnc32)c1`: the viability in assay [1] is 95.5%; in [3], 95.5% (inactive); in [4], 99.3% (inactive); in assay [5], 88% (inactive); in assay [6] (setting [16]) it was 91.2%; in assay [6] (setting [17]), 88%. The viability in assay [12] is 89.4% (inactive); in [13] it was 87.5% (inactive). Also, the Her2 level in assay [2] was 93% (inactive). The differential viability (reversal) in [6] (H69AR cells + 2 uM doxorubicin) was -3.23% (inactive). The inhibition is -4.8% (inactive) in assay [7], 0.5% (inactive) in assay [8] and 2.54% (inactive) in assay [14]. Moreover, the growth inhibition in assay [9] is -8.17% (inactive); in [10] it was -8.12% (inactive). The viability increase in assay [11] is -0.52% (inactive). Also, the RAM network inhibition in assay [15] was 2.13% (inactive).

For the molecule `O=C(CSc1nnc(Cn2c(=O)sc3ccccc32)n1-c1ccccc1)NCC1CCCO1` (configuration not stated), the viability was 80.5% in assay [1]; 80.5% (inactive) in assay [3]; 82.3% (inactive) in assay [4]; 99.8% (inactive) in assay [5]; 87.2% in assay [6] (setting [16]); 99.8% in assay [6] (setting [17]). Further, the viability in assay [12] is 99.1% (inactive); in assay [13], 98.6% (inactive). In addition, the Her2 level in assay [2] is 108% (inactive). In addition, the differential viability (reversal) in assay [6] (H69AR cells + 2 uM doxorubicin) is 12.6% (inactive). The inhibition in [7] was -1.92% (inactive); in [8], 0.83% (inactive); in assay [14], 1.41% (inactive). Besides, the values for the growth inhibition in assay [9] and in [10] were -4.79% (inactive) and 10.2% (inactive), respectively. Also, the viability increase in assay [11] is -2.08% (inactive). Further, in assay [15], the RAM network inhibition was 0.47% (inactive).

As for `COC(=O)CCCCCc1ccc(C(C)=O)s1`, the viability in assay [1] was 86.5%; in assay [3], 86.5% (inactive); in assay [4], 105% (inactive); in assay [5], 100% (inactive); in [6] (setting [16]), 86.5%; in assay [6] (setting [17]), 100%. Moreover, the viability in assay [12] is 96.7% (inactive); in assay [13], 95% (inactive). The Her2 level in assay [2] is 84.5% (inactive). For the same molecule, the differential viability (reversal) in assay [6] (H69AR cells + 2 uM doxorubicin) is 13.6% (inactive). Also, the inhibition in assay [7] is -1.33% (inactive); in assay [8] it was -1.61% (inactive); in assay [14] it was 0.02% (inactive). The results for the growth inhibition in [9] and in [10] were -3.98% (inactive) and -1.53% (inactive), respectively. The viability increase in assay [11] was 0.73% (inactive). The RAM network inhibition in assay [15] was 3.12% (inactive).

For `CC(=O)c1sc(NC(=O)C2COc3ccccc3O2)nc1C` (configuration not stated), the viability in assay [1] was 102%; in assay [3], 102% (inactive); in [4], 80.7% (inactive); in assay [5], 89.2% (inactive); in assay [6] (setting [16]) it was 77.8%; in assay [6] (setting [17]), 89.2%. Further, the figures for the viability in assay [12] and in assay [13] were 99.4% (inactive) and 99% (inactive), respectively. Moreover, in assay [2], the Her2 level is 97.5% (inactive). The differential viability (reversal) in [6] (H69AR cells + 2 uM doxorubicin) is 11.4% (inactive). The inhibition in assay [7] was 4.1% (inactive); in assay [8] it was 3.5% (inactive); in [14] it was 0.05% (inactive). The growth inhibition in assay [9] was -8.75% (inactive); in [10], -3.37% (inactive). In assay [11], the viability increase was -1.12% (inactive). The RAM network inhibition in assay [15] was -0.31% (inactive).
